Measurements as given in PubChem BioAssay.
Values without a mark were called inactive. Some of the results follow. The source made the active and inactive calls.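 The calls were made as follows, unless noted: active = mean inhibition across triplicate wells above the cutoff set by the earlier primary insulin-degrading enzyme screen (cut at about 16% in these data); inactive = the rest.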

Legend:
[1] = target: Insulin-degrading enzyme (Homo sapiens) (UniProt P14735); assay: cellular IDE Abeta-cleavage inhibition – fluorescence polarization, HEK cells, FAbetaB substrate, confirmation (AID 435028); details: at 5.59 µM, hits give high values;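 also: 0% = DMSO wells and 100% = 60 µM reference IDE inhibitor Ii1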
[2] = HEK cell viability loss – luminescence, cytotoxicity control for IDE inhibitor project (AID 449730; in the data active = inhibition above about 22%;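 also: 0% = vehicle wells and 100% = reference cytotoxic drug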); details: HEK293 cytotoxicity, ATP luminescence; at 5.59 µM; hits give high values
[3] = target: Oxytocin receptor (Homo sapiens) (UniProt P30559); assay: oxytocin receptor activation, retest of hits – fluorescence, CHO-OTR cells, triplicate, confirmation (AID 434963;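 active = mean activation above about 20% derived from the earlier single-dose screen, limit read from the data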;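 also: peak over minimum fluorescence ratio per well during a 100 second FLIPR read; 0% = DMSO alone and 100% = oxytocin high control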); details: Fluo-8 calcium fluorescence, agonist, at 3 µM, hits give high values
[4] = target: Vasopressin V1a receptor (Homo sapiens) (UniProt P37288); assay: activators of vasopressin V1R in CHO cells – cell-based, triplicate, fluorescence, counter-screen for OXTR agonist project (AID 434991;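 active = mean activation over triplicate exceeds the hit threshold set in the earlier primary screen, cut at about 20% in these data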;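 also: peak over basal fluorescence ratio within a 100 second read; 0% = DMSO alone and 100% = 3 nM vasopressin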); details: Fluo-8 calcium fluorescence, at 3 µM, hits give high values
[5] = reduced OD of V66 E. coli with T4 gene 2 phage – absorbance, RecBCD inhibitor project, confirmation (AID 651982;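 active = mean inhibition over triplicates exceeding the hit threshold derived in the original primary screen, cut at about 11% in these data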); details: E. coli V66 + T4 2- phage, growth OD; at 11.9 µM; hits give high values
[6] = bacterial growth inhibition – absorbance, high throughput, counter-screen for RecBCD inhibitor project (AID 651983; in the data active = inhibition above about 20%;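 also: E. coli strain V66 grown with compound alone and no phage infection; 0% = bacteria with DMSO vehicle only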); details: E. coli viability, absorbance (OD) growth; at 11.9 µM; hits give high values
[7] = reduced optical density, T4-challenged addAB+ bacteria – absorbance, E. coli V3065, T4 phage, counter-screen for RecBCD inhibitor project, confirmation (AID 651984;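 active = mean inhibition above the solvent-only control wells' mean plus 3 SD, cut at about 22% in these data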;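 also: higher means less bacterial growth from phage killing when AddAB is blocked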); details: E. coli expressing H. pylori AddAB + T4 phage, OD growth; at 11.9 µM; hits give high values; gene 2 mutant T4, recBCD-deleted host
[8] = target: Photoreceptor-specific nuclear receptor (Homo sapiens) (UniProt Q9Y5X4); assay: retest of NR2E3-NCOR disrupting agonists – cell-based, luminescence, CHO-S two-hybrid, confirmation (AID 624378;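 active = average inhibition above a cutoff equal to the mean inhibition of all tested compounds plus one SD, cut at about 70% in these data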;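 also: 0% = DMSO in NR2E3 cells and 100% = DMSO in cells lacking NR2E3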); details: CHO-S mammalian two-hybrid NR2E3-NCOR, luciferase luminescence; at 3.98 µM; hits give high values
[9] = nonselective effects on VP16 transactivation – cell-based, luminescence, CHO-S, high throughput, counter-screen for NR2E3 agonist project, confirmation (AID 624379;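 active = mean inhibition above a cutoff equal to the average over all tested compounds plus one standard deviation, cut at about 70% in these data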;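 also: 0% = DMSO with VP16-transfected cells and 100% = DMSO with cells lacking VP16; higher means less reporter light so more repression of VP16 activity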); details: CHO-S GAL4-VP16 luciferase reporter, at 3.98 µM, hits give high values
[10] = target: Platelet-activating factor acetylhydrolase IB subunit alpha1 (Homo sapiens) (UniProt Q15102); assay: inhibition of PAF acetylhydrolase 1B subunit 3 – biochemical, fluorescence polarization, human, confirmation (AID 493032;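 active = average inhibition over triplicate runs above the hit cutoff set in the earlier primary screen, cut at about 25% in these data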;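 also: 0% = enzyme with DMSO and 100% = wells lacking PAFAH1B3 protein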); details: recombinant PAFAH1B3, FP-Rh activity-based probe, at 3.39 µM, hits give high values
[11] = target: Nuclear receptor coactivator 3 (Homo sapiens) (UniProt Q9Y6Q9); assay: NCOA3 GAL4-fusion reporter inhibition – cell-based, luminescence, quadruplicate, confirmation (AID 588792;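 active = mean inhibition over 43.08%, the solvent-only control mean plus 3 SD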;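 also: 0% = DMSO treated cells and 100% = gossypol at 36 µM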); details: HEK293 GAL4-SRC3 luciferase reporter, at 3.6 µM, hits give high values
[12] = test system: transactivating tegument protein VP16 (Human herpesvirus 1), Gal4-VP16 luciferase reporter; assay: repression of VP16-driven luciferase reporter – cell-based, luminescence, high throughput, counter-screen for SRC3 inhibitor project (AID 588794; in the data active = inhibition above about 30%); details: mammalian cells, at 3.6 µM, hits give high values
[13] = test system: transactivating tegument protein VP16 (Human herpesvirus 1); assay: compounds suppressing VP16-driven luciferase signal – cell-based, luminescence, single concentration, counter-screen for SRC2 inhibitor project (AID 652007; in the data active = inhibition above about 36%); details: cell-based VP16 transactivation luciferase reporter, at 8.9 µM, hits give high values
[14] = target: Nuclear receptor coactivator 2 (Homo sapiens) (UniProt Q15596); assay: inhibition of GAL4-SRC2 driven luciferase expression – cell-based, luminescence, HEK293, triplicate, confirmation (AID 652008;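 active = mean inhibition above 46.5%, the solvent-only control mean plus 3 SD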;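 also: 0% = DMSO-treated cells and 100% = Gossypol at 36 µM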); details: HEK293 GAL4-SRC2 luciferase reporter, at 8.9 µM, hits give high values
[15] = VP16-driven transactivation reporter suppression – cell-based, luminescence, HEK293, counter-screen for COUP-TFII antagonist project (AID 687007; in the data active = inhibition above about 13%); details: HEK293 Gal4-VP16 luciferase reporter, at 8.5 µM, hits give high values
[16] = target: COUP transcription factor 2 (Homo sapiens) (UniProt P24468); assay: retest of COUP-TFII reporter suppressors – cell-based, luciferase reporter, HEK293, triplicate, confirmation (AID 687008;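 active = mean inhibition over three repeats above a set limit taken from the earlier primary screen, cut at about 38% in these data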;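 also: 100% = cells given the luciferase reporter alone without the COUP-TF2 vector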); details: HEK293 NGFI-A luciferase reporter, luminescence; at 8.5 µM; hits give high values
COUP transcription factor 2 (Homo sapiens), sequence (P24468 whole entry, looked up): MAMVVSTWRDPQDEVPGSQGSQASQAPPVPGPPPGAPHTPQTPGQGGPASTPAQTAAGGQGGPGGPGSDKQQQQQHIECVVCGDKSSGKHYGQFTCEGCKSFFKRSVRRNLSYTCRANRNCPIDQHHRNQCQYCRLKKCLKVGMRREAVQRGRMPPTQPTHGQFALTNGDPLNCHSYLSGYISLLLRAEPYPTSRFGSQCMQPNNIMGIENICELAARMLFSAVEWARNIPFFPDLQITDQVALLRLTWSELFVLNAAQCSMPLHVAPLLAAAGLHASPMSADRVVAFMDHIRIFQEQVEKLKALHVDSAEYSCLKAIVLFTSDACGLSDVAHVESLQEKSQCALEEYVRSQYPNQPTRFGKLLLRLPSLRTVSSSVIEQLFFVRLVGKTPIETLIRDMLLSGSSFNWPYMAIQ

Insulin-degrading enzyme (Homo sapiens), sequence (P14735 whole entry, looked up): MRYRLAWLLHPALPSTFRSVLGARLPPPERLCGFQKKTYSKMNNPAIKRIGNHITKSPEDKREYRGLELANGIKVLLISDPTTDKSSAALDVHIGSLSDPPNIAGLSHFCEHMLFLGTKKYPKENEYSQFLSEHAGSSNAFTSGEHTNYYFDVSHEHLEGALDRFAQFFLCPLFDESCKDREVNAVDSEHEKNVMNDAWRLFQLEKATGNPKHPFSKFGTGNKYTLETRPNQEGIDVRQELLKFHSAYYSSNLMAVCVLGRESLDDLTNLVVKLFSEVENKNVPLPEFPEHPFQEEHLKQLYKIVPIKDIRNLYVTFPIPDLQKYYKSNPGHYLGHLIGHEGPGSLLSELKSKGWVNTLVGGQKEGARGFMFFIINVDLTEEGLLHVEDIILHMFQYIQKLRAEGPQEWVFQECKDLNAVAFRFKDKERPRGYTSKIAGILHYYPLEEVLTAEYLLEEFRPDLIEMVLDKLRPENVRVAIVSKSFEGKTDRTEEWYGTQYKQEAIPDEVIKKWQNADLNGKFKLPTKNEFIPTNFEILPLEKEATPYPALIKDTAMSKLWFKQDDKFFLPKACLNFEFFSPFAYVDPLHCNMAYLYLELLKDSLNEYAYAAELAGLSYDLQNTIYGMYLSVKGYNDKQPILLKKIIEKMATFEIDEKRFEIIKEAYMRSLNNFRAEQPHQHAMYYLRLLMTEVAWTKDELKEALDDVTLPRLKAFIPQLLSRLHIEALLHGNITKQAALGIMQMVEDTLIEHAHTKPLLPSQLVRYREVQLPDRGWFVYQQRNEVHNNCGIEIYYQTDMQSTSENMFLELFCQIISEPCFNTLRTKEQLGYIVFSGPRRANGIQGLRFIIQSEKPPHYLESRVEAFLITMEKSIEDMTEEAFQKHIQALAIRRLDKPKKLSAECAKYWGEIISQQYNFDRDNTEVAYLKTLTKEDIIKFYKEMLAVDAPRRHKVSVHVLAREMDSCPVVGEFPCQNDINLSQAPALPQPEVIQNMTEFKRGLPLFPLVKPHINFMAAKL
Vasopressin V1a receptor (Homo sapiens), sequence (P37288 whole entry, looked up): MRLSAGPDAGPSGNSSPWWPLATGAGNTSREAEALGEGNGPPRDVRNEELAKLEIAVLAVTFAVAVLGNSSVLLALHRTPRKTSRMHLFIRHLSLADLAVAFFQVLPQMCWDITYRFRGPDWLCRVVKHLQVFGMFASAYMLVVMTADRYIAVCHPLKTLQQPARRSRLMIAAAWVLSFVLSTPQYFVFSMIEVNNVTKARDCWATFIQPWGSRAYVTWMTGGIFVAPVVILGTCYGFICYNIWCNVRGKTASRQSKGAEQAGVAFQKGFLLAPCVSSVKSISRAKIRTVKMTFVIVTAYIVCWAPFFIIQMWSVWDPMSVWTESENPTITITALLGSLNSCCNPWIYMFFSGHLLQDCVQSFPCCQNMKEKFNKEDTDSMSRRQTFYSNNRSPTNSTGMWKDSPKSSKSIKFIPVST
Oxytocin receptor (Homo sapiens), sequence (P30559 whole entry, looked up): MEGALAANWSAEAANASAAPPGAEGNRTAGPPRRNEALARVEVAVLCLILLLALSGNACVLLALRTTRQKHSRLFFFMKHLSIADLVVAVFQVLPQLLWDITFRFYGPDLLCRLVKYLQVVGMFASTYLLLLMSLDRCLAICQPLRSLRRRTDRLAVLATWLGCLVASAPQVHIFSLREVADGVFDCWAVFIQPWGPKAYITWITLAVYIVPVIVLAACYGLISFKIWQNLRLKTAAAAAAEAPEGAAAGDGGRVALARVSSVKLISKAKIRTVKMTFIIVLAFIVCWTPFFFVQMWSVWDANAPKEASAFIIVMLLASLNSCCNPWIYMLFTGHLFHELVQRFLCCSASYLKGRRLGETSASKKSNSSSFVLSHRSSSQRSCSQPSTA
Photoreceptor-specific nuclear receptor (Homo sapiens), sequence (Q9Y5X4 whole entry, looked up): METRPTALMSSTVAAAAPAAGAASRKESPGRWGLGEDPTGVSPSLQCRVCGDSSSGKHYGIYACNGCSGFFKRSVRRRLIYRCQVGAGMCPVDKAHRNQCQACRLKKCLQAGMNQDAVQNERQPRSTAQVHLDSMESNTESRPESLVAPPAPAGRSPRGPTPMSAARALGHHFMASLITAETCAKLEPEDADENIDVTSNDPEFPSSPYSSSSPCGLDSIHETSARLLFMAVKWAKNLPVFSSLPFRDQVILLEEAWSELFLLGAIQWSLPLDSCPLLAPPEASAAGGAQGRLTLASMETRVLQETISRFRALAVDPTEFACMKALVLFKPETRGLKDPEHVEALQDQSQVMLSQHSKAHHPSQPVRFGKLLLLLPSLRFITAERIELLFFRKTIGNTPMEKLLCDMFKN
Platelet-activating factor acetylhydrolase IB subunit alpha1 (Homo sapiens), sequence (Q15102 whole entry, looked up, the tested form may be a part): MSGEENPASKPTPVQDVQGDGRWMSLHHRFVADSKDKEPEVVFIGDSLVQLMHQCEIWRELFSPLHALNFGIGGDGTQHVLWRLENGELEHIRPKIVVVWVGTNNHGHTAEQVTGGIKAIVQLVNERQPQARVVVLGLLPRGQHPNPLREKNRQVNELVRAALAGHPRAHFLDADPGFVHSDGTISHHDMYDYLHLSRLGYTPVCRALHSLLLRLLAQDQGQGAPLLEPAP
Nuclear receptor coactivator 3 (Homo sapiens), sequence (Q9Y6Q9 whole entry, looked up, the tested form may be a part): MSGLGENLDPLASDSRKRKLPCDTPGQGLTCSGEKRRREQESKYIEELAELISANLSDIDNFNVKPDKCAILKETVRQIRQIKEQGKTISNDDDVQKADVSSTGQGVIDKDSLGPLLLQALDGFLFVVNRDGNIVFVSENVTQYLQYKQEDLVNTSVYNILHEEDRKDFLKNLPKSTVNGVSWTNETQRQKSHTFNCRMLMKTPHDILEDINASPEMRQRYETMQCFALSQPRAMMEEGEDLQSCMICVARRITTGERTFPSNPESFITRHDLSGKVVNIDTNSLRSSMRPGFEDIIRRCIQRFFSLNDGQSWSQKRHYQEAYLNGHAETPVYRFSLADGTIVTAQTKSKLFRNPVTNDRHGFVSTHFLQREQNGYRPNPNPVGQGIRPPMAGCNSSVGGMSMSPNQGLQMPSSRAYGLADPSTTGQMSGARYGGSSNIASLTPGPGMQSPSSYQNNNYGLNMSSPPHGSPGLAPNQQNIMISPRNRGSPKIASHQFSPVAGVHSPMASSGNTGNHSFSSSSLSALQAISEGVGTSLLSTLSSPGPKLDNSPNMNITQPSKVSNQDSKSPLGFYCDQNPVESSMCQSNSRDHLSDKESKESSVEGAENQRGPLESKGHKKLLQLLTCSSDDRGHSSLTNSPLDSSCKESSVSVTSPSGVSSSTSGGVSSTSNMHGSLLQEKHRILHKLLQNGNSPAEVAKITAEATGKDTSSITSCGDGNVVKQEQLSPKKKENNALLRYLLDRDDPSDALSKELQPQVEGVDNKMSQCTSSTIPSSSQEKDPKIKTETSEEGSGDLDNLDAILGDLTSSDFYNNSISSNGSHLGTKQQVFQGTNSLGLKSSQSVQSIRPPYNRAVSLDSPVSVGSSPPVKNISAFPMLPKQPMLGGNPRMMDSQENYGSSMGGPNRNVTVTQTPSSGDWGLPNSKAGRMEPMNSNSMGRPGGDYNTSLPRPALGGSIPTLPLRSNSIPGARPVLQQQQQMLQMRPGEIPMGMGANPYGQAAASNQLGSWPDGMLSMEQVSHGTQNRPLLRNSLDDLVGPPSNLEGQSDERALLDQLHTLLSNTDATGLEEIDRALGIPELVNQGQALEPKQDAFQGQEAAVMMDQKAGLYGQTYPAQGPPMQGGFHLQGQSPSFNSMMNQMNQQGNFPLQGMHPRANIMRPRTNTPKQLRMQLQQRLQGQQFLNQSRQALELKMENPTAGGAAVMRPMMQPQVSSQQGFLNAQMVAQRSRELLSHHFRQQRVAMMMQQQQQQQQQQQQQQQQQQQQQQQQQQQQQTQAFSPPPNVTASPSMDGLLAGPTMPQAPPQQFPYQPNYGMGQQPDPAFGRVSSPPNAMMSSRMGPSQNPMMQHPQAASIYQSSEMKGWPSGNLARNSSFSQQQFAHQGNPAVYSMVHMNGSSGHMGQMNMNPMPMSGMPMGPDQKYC

SMILES: Cc1c(C(=O)Nc2cccc(-c3nnc4n3CCCCC4)c2)oc2ccccc12
- inhibition [1]: 5.89%
- inhibition [2]: 21.4%

SMILES: CN(C)c1ccc(/C=C2\NC(=S)N(Cc3ccccc3)C2=O)cc1
- inhibition [1]: 135% (active)
- inhibition [2]: 24.2% (active)

SMILES: CCCc1nc(SCC(=O)Nc2ccc(S(=O)(=O)N(C)C)cc2)c2ccccc2n1
- inhibition [1]: 6.74%
- inhibition [2]: 21.9%

SMILES: CCC(=C/c1sc2ccc3ccccc3c2[n+]1C)/C=C1\Sc2ccc3ccccc3c2N1C
- inhibition [1]: 13.4%
- inhibition [2]: 110% (active)

SMILES: O=C(Nc1ccc(Sc2ccc(Br)cc2)cc1)c1ccco1
- inhibition [1]: 14.3%
- inhibition [2]: 20.9%

SMILES: CCOc1ccc(Cn2nnc(C(=O)Nc3ccc(OC)cc3OC)c2N)cc1
- activation [3]: 16.4%
- activation [4]: 14.5%
- inhibition [5]: -0.29%
- inhibition [6]: -0.35%
- inhibition [7]: -1.47%

SMILES: CN(C)S(=O)(=O)c1ccc(Oc2ccc(S(=O)(=O)N(C)C)cc2)cc1
- activation [3]: 11.7%
- activation [4]: 11.1%
- inhibition [8]: 71.8% (active)
- inhibition [9]: 31.9%

SMILES: COc1cc(/C=C2/SC(=S)N(Cc3ccccc3)C2=O)cc(OC)c1O
- activation [3]: 29.3% (active)
- activation [4]: 38.2% (active)
- inhibition [1]: 142% (active)
- inhibition [2]: 19.6%

SMILES: CCN1CCCC1CNc1ncnc2c1[nH]c1ccc(F)cc12 (stereo not given)
- inhibition [1]: 3.64%
- inhibition [2]: 8.81%

SMILES: CC1(C)Cc2cccc(OCC(=O)N3CCN(c4ccc([N+](=O)[O-])cc4)CC3)c2O1
- inhibition [1]: 4.72%
- inhibition [2]: 19.7%

SMILES: CCOC(=O)CC1C(=O)NCCN1c1nc2c(C)cccn2c(=O)c1/C=C1\SC(=S)N(C(C)CC)C1=O (stereo not given)
- inhibition [1]: 27.1% (active)
- inhibition [2]: 41.5% (active)

SMILES: C=CCC1=C/C(=C\c2c(N)n3nc(CC(=O)N4CCOCC4)sc3nc2=O)C=C(OC)C1=O
- inhibition [1]: 25.9% (active)
- inhibition [2]: 12.5%

SMILES: Cn1c2ccccc2c2cc(/C=C(\NC(=O)c3ccccc3)C(=O)NCC(=O)O)ccc21
- inhibition [1]: 17.3% (active)
- inhibition [2]: 5.76%

SMILES: O=C(/C=C/c1ccc(OCc2c(F)cccc2Cl)cc1)N1CCOCC1
- inhibition [1]: 12.4%
- inhibition [2]: 67.9% (active)

SMILES: CCCCc1cc(=O)oc2c(C)c(OCC(=O)N3CCC(C(N)=O)CC3)ccc12
- inhibition [1]: 8.74%
- inhibition [2]: 11.7%

SMILES: O=C(Oc1c(-c2ccco2)oc2ccccc2c1=O)c1cccnc1
- inhibition [1]: 93% (active)
- inhibition [2]: 8.69%

SMILES: CCN1/C(=C/c2ccc3ccc(C)cc3[n+]2CC)Sc2ccccc21
- inhibition [1]: 55.5% (active)
- inhibition [2]: 107% (active)

SMILES: Cc1cccc(-n2c(Cc3cc(=O)[nH]c(=O)[nH]3)nnc2SCC(=O)Nc2cccc(C(F)(F)F)c2)c1
- inhibition [1]: 6.02%
- inhibition [2]: 3.28%

SMILES: O=C(/C=C(O)/C=C/c1ccc(O)cc1)/C=C/c1ccc(O)cc1
- inhibition [10]: 31.6% (active)

SMILES: COc1ccc(C(=O)Nc2nc(-c3ccc(S(=O)(=O)N4CCOCC4)cc3)cs2)cc1
- inhibition [11]: -12.4%
- inhibition [12]: -5.9%
- inhibition [13]: 16.2%
- inhibition [14]: 21.5%
- inhibition [15]: -11.1%
- inhibition [16]: 40.2% (active)
